# 12-LOX inh: ALOX12 (human) lipoxygenase inhibition; Potency, µM (doses to about 108 µM), for the others: at the highest dose activity change, negative = inhibition, usual class: inhibitors; AID 1671190; purified 12hLO, xylenol orange hydroperoxide absorbance; hit rate 1.1% among 580,000; note: % is set by controls: 0 for no effect and ±100 for the full control effect
#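 Purified human 12hLO at 150 nM in 25 mM Hepes, 0.01% Triton X-100, pH 7.0, preincubated 15 min at room temperature with compound. Reaction started with 40 uM arachidonic acid, 30 min at room temperature. Hydroperoxide measured by Fe-xylenol orange, 573/405 nm absorbance ratio.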
# BAZ2B inh: blocks human BAZ2B. Q9UIF8. AlphaScreen BAZ2B-H3K14Ac peptide displacement. Potency, µM (titrated, usually from 114 µM), for the others: top-dose activity change, negative = inhibition, most hits filed as inhibitors. hit rate 4.4% among 360,000; note: % is set by controls: 0 for no effect and ±100 for the full control effect; nearly all actives have a fitted effect of over 60% in size
#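 AlphaScreen displacement of biotin-H3(5-23)K14Ac peptide (50 nM final) from BAZ2B (50 nM final) in PBS pH 7.4, 0.01% Tween-20; complex preformed 30 min RT, then compounds (top 110 uM) 30 min RT, beads 20 min dark.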
# JMJD2A Tudor inh: inhibitors of human JMJD2A Tudor domain | O75164 | AlphaScreen JMJD2A-Tudor / H3K4me3 peptide binding | Potency, µM (titrated, usually from 114 µM), for the others: at the highest dose activity change, negative = inhibition, usual class: inhibitors | hit rate 4.4% among 390,000 | AID 504339; note: % is set by controls: 0 for no effect and ±100 for the full control effect; nearly all actives have a fitted effect of over 50% in size
# Target sequence (O75164 whole entry, looked up, the tested form may be a part): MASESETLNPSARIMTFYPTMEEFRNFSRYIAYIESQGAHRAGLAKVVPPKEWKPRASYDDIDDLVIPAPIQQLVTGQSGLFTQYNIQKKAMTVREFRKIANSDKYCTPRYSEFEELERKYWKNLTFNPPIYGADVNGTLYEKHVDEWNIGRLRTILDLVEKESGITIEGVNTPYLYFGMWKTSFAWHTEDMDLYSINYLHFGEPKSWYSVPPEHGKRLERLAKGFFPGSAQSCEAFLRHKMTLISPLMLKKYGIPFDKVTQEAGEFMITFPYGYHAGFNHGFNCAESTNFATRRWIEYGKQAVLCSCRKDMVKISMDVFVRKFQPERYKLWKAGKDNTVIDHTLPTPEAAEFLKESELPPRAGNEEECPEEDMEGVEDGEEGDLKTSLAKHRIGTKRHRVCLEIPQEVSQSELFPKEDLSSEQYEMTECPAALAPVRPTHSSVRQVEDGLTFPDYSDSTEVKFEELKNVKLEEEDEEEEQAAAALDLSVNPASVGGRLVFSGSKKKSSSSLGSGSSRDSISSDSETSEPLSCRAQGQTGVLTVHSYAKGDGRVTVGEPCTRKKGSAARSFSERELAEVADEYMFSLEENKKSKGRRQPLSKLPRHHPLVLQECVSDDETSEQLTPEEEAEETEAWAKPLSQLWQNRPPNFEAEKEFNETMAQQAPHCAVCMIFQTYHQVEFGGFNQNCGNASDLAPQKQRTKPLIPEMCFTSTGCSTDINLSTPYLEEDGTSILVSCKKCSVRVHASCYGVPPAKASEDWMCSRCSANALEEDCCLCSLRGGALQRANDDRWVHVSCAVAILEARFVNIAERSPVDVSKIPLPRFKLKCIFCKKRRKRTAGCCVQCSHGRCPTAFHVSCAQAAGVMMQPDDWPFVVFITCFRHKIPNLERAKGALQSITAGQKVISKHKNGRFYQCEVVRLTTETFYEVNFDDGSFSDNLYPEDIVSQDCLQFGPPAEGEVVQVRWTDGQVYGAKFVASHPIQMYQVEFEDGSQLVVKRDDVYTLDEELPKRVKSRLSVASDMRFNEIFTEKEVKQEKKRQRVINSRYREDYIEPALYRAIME
# HP1b chromo inh: blocks HP1-beta chromodomain binding to methylated histone tails | P83916 | AlphaScreen HP1-beta / biotin-H3K9me3 peptide binding | hit rate 0.56% among 390,000 | Potency, µM (series often up to 114 µM), for the others: at the top dose activity change, negative = inhibition, most hits filed as inhibitors; note: nearly all actives have a fitted effect of over 70% in size
#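 Compound inhibition of the preformed complex between 50 nM HP1-beta and 50 nM biotinylated H3K9me3 peptide was read by AlphaScreen. Buffer was PBS pH 7.4 with 0.01% Tween-20. Incubations ran 30 min at room temperature, with 10 ug/mL donor/acceptor beads.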
# Sfp PPTase inh: Sfp phosphopantetheinyl transferase inhibition; Biochemical Sfp PPTase activity, qHTS; hit rate 3.5% among 310,000; Q9F4F7; AID 1490; Potency, µM, for inactives: largest response in the series, negative = inhibition, hits mostly inhibitors;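 note: the enzyme is Sfp with the accession as filed and its product quenches rhodamine fluorescence; 0% = enzyme reaction without inhibitor and -100% = no enzyme wells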
#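 Fluorescence-quenching assay: 15 nM Sfp-PPTase preincubated 15 min at room temperature with compound, then 5 uM rhodamine-CoA and 12.5 uM BHQ-2-labelled YbbR peptide added. Fluorescence (ex 525/em 598 nm) read at start and after 30 min; difference gives rate.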
# G9a inh: blocks human histone lysine methyltransferase G9a; Potency, µM (top dose mostly 102 µM), for inactives: top-dose activity, negative = inhibition, actives largely listed as inhibitors; AID 504332; hit rate 8.8% among 350,000; Q96KQ7; G9a H3K9 monomethylation, AlphaScreen, 2 h; note: % is set by controls: 0 for no effect and ±100 for the full control effect; nearly all actives have a fitted effect of over 75% in size
#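 AlphaScreen read-out: biotin-H3K9 peptide (500 nM) methylation by 20 nM enzyme with 20 uM SAM, 2 h at room temperature after 15 min compound preincubation; anti-monomethyl H3K9 antibody plus donor/acceptor beads, 10 min dark.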
# * = called active by the depositor; ? = inconclusive; . = no result given; ! = not active in a repeat; [ ] = dose if it differs, or a comment. This is a sample that favours compounds with a hit; in the whole collection about 8.7% have one here. Calls come from the whole dose curve; as a rule, active = well fitted curve in the direction sought with a large enough effect; inconclusive = small, poorly fitted or top-dose-only effect, or another doubt; inactive = no such curve, though single readings can be large; an effect the other way counts as inactive or inconclusive. Potency is the fitted concentration of half-maximal effect.
SMILES,12-LOX inh,BAZ2B inh,JMJD2A Tudor inh,HP1b chromo inh,Sfp PPTase inh,G9a inh
Cc1ccc(C(=O)NC(=S)Nc2ccc(Oc3ccc(Cl)cc3)cc2)cc1,7.9µM*,-27%,-15%,3%,11%,-16%
Cc1cc(C)c(C(=O)COC(=O)c2ccc(N3CCCC3=O)cc2)c(C)c1,6%,.,.,.,.,.
O=S(=O)(Nc1cccc2cccnc12)c1ccccc1O,.,.,32µM*,.,12%,.
CSc1ccccc1NC(=O)c1cc2ncc(Br)cn2n1,-27%,56µM*,?,-10%,?,35µM*
CC(=O)c1c(C)[nH]c(C(=O)CSc2nnc(-c3ccco3)n2Cc2ccccc2)c1C,?,50µM*,-14%[57.1 µM],9%,-21%,40µM*
Fc1ccc([C@@H]2Nc3ccccc3[C@@H]3C=CC[C@@H]32)cc1,1%,-35%,?,16%,.,2.2µM*
CC1CCN(c2ccc(C(=O)O)cc2NS(=O)(=O)c2ccc(Br)cc2)CC1,?,-31%,-24%,21%,-13%,28µM*
CO/N=C/C1C(=O)NN=C1c1ccccc1 (stereo unspecified),-27%,?,13µM*,17%,-2%,?
O=C(CCc1c[nH]c2ccccc12)NCC#Cc1cccc(C(F)(F)F)c1,-25%,.,.,.,.,.
O=C(NCc1ccccc1)N1CCN(C(=O)N2CC3CC(C2)[C@H]2CCCC(=O)N2C3)CC1 (stereo partly specified),34%,.,.,.,.,.
COC(=O)c1cc(C(=O)OC)cc(S(=O)(=O)N2CCCC2c2nc3ccccc3[nH]2)c1 (stereo unspecified),-4%,.,.,.,.,.
Cc1ccccc1N1CCN(c2ncccc2CNC(C)Cn2cncn2)CC1 (stereo unspecified),59%,.,.,.,.,.
CCOC(=O)/C=C1\CN(C(C)c2ccccc2)S(=O)(=O)c2ccccc21 (stereo unspecified),?,-13%,79µM*,13%,-11%,18µM*
CCCCn1c(SCC(=O)c2ccc(O)c(O)c2)nc2ccsc2c1=O,.,?,?,?,1%,7%[59 µM]
O=C1OCCC1Sc1nnc(-c2ccc(Cl)cc2)n1Cc1ccccc1 (stereo unspecified),-18%,11%,-2%,52%,13%,11µM*
O=C(OCc1nc2scc(-c3ccccc3)c2c(=O)[nH]1)c1ccco1,0%,8%,-18%,20%,.,?
COCCN1C(=O)c2ccccc2C(C(=O)NCc2ccc(Cl)cc2)C12CCCCC2 (stereo unspecified),19%,.,.,.,.,.
CC(NC(=O)COc1ccc(Br)cc1)C(=O)O (stereo unspecified),?,2%,-10%,27%,6%,?
CCOC(=O)c1ccccc1N/C=C/C(=O)c1cccs1,?,18%,16%,85%,-16%,32µM*
O=C(OCC12CC3CC(CC(C3)C1)C2)c1ccc(NCc2cc(O)ccc2O)cc1,16µM*,.,50µM*,16µM*,.,.
O=C1CSc2ccc(C(=O)OCc3nc(-c4ccccc4)no3)cc2N1,-9%,.,.,.,.,.
Cc1ccc(S(=O)(=O)c2ccccc2)cc1S,.,4%,.,.,45µM*,3.5µM*
COC(=O)C1=C(C)NC(=O)/C1=C\c1cc(C)n(-c2ccccc2F)c1C,?,45µM*,-33%,-10%,-13%,.
COc1ccccc1N1CCN(C(c2ccccc2)c2nnnn2Cc2ccccc2)CC1 (stereo unspecified),.,.,-17%,21%,.,.

# Screens: PubChem, National Center for Advancing Translational Sciences (NCATS)
